Sampled rows, rich in hits. Any-hit rate of the full collection: about 2.9%.
B2AR ag: agonists of human beta-2 adrenergic receptor inducing internalization; Am2.2-beta2AR cells, FAP receptor internalization, flow cytometry; response, % (concentration not given with the values); hit rate 0.43% among 340,000; AID 504454;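 active means response above a set limit, near 3 SD of response in nonfluorescent compounds, cut at about 42% in these data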
PP1 counter: counter-screen for PP5 inhibitors: inhibitors of human PP1-alpha. P62136. purified PP1alpha, OMFP fluorescence. inhibition, % at 6.7 µM. hit rate 0.9% among 320,000;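 active means inhibition above the mean inhibition of all tested compounds plus 3 SD, computed separately for each screening campaign, cut at about 15% in these data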
NadD inh: NadD (S. aureus) enzyme inhibition | purified NadD enzyme, colorimetric absorbance read-out | inhibition, % at 20 µM | hit rate 0.78% among 360,000; in the data active means inhibition above about 26%
Exocytosis inh: blocks lytic granule exocytosis | TALL-104 LAMP-1 surface exposure, flow cytometry; cells stimulated with thapsigargin and PMA | inhibition, % at 10 µM | hit rate 0.66% among 360,000;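 active means inhibition above about 55%, limit read from the data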
GRK2 inh: inhibitors of human GRK2 displacing RNA aptamer; inhibition of aptamer binding, % at 10 µM; P25098; bead flow cytometry, FAM-aptamer displacement from GRK2; hit rate 0.59% among 330,000;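 active means inhibition of aptamer binding above 40%, roughly 3 SD of noise, on plates passing a quality check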;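 further: median bead fluorescence of bound FAM aptamer so fluorescent compounds give negative values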
Target sequence (P25098 whole entry, looked up): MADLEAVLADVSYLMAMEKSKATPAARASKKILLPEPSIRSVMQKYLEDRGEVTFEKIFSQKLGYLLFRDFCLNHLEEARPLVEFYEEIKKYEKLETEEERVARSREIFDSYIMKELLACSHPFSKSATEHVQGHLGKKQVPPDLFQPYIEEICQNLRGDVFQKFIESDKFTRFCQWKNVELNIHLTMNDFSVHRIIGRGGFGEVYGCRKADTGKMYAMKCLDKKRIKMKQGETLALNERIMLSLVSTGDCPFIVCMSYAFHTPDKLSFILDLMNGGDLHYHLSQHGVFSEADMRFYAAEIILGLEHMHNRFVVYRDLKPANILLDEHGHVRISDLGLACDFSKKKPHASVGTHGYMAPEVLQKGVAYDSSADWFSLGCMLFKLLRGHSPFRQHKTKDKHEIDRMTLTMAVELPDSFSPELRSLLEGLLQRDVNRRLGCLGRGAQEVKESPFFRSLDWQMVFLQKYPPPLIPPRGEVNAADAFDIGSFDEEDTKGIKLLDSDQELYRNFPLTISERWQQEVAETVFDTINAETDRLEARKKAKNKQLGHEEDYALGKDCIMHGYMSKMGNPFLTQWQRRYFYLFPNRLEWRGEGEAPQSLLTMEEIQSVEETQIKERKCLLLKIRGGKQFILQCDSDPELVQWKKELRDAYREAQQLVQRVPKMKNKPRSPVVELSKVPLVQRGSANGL
An asterisk follows results filed as active; x = no result given.

SMILES	B2AR ag	PP1 counter	NadD inh	Exocytosis inh	GRK2 inh
COc1ccc(OC)c2c1C(=O)c1ccccc1C2=O	x	-1	x	x	2
O=C1C2C(C(=O)N1/N=C/c1ccc([N+](=O)[O-])o1)C1C=CC2C12CC2 (configuration not stated)	-10	-1	0	3	4
CN(C)CCCNc1cc(C(C)(C)C)nc2c(-c3ccc(Cl)cc3)cnn12	18	5	-11	65*	0
CNC(=O)c1nnsc1S(=O)(=O)c1ccc(Cl)cc1	49*	x	-1	24	x
CCC1CCC(NC(=O)Nc2cccc(OC)c2)CC1 (configuration not stated)	7	-3	-5	0	1
Cc1ccc(C2=CC(c3ccccc3)n3ncnc3N2)cc1 (configuration not stated)	-1	0	4	68*	3
O=C1C=CC2=C3c4cc(O)c(O)cc4CC3(O)COC2=C1O (configuration not stated)	-7	x	48*	-2	x
COc1ccc(C2CC(=O)C(C(c3ccc(O)cc3)C3C(=O)CC(c4ccc(OC)cc4)CC3=O)C(=O)C2)cc1 (configuration not stated)	x	0	x	x	52*
CCNC(=O)c1cc2c(=O)n3cccc(C)c3nc2n(CCc2ccccc2)c1=N	89*	1	-5	-2	9
Cc1ccc(-c2cc(N)n(-c3ccc(F)cc3)n2)cc1	-7	-3	0	-1	5
COC(=O)n1c(SC)nc2ccccc21	78*	0	2	2	0
CN(C)C1(CNC(=O)C2CCN(S(=O)(=O)c3c(Cl)cccc3Cl)CC2)CCCCC1	-8	-11	-6	4	0
COc1ccc(CC2=CC(=O)c3ccccc3C2=O)cc1	56*	1	-3	50	1
N#CC(C#N)=Cc1cn(-c2ncc(C(F)(F)F)cc2Cl)c2ccccc12	66*	-4	-1	2	1
C/C(=N\NC(=O)CCCOc1ccc(Cl)cc1C)c1ccc(C)o1	4	4	-3	-1	90*
COc1ccc2c(O)c(-c3c(C)cc(C)cc3C)c(=O)[nH]c2c1	1	-2	6	-1	1
O=C(CNC(=O)c1ccco1)NNC(=O)c1cccc(Cl)c1	6	x	3	-5	0
O=C(COC(=O)c1cc([N+](=O)[O-])ccc1N1CCOCC1)c1ccccc1Cl	-7	3	-4	51	57*
O=C(NCc1ncc(C(F)(F)F)cc1Cl)Nc1ccccc1	-3	-2	-4	-38	0
O=c1[nH]c(C2CCN(S(=O)(=O)c3ccccc3C(F)(F)F)CC2)nc2c1nnn2Cc1cccc(F)c1	5	16*	7	15	2
COC(=O)c1ccc(CSc2nnnn2C)o1	8	-2	1	1	0
Nc1ccn(CC(=O)NCCc2ccccn2)c(=O)n1	3	4	2	2	2
Nc1nn2c(-c3ccccc3)cc(=O)[nH]c2c1N=Nc1ccc(Br)cc1	-2	x	77*	7	x
O=C(O)c1cccc(NC(=S)N/N=C/c2cccc(O)c2)c1	1	-1	0	-3	1
CCC(=O)N1CCC2(CC1)Oc1ccc(F)cc1C(=O)C21CC(c2ccccc2)=NO1 (configuration not stated)	-12	4	-1	0	0
SMILES	B2AR ag	PP1 counter	NadD inh	Exocytosis inh	GRK2 inh
O=C1C=C(NCc2ccccc2)c2ccccc2C1=O	3	x	2	82*	x
CC(/C=C1\SC(=S)N(CCCC(=O)Nc2ccc(C(=O)O)c(O)c2)C1=O)=C\c1ccccc1	x	17*	x	x	3
CCCNC(=O)c1ccc(N2CCC3(CC2)CC(c2ccccc2)=NO3)c(NC(=O)c2ccc(Br)cc2)c1	6	9	23	-3	0
Cc1cc(C)n(-c2ccc(C(=O)N3CCC(CO)(Cc4ccccc4)CC3)cc2)n1	-4	2	-2	13	3
Cc1cccc2cc(/C=C3\N=C(c4ccccc4)OC3=O)c(N3CCOCC3)nc12	11	1	32*	-1	2
CC(C)N(Cc1ccccc1)C(=O)COC(=O)C1CCN(S(=O)(=O)c2ccc3c(c2)OCCO3)CC1	14	16*	-6	0	0
CN(C)CCn1c(=O)n(Cc2ccco2)c(=O)c2c3c(sc21)CCCCC3	-8	-1	-5	4	0
Cc1ccc(C(=O)C(c2ccccc2)N2Cc3ccccc3C2=N)cc1 (configuration not stated)	81*	4	3	2	3
CN(c1ccccc1)S(=O)(=O)c1ccc(C(=O)OCC(=O)NCc2cccs2)cc1	1	0	-5	-3	0
Cc1cc(N/N=C/c2ccccc2)nc(NCc2ccccc2)n1	8	6	2	1	0
CC(CNC(=O)c1ccc(OC2CCN(Cc3ccccn3)CC2)cc1)c1ccccc1 (configuration not stated)	-9	-3	-4	0	0
CC1CCC(=C(C#N)c2nc(-c3cc4ccccc4oc3=O)cs2)CC1 (configuration not stated)	0	4	5	-1	3
CCOC(=O)c1sc2nc(SCC#N)n(CCCN3CCCC3=O)c(=O)c2c1C	-15	-2	7	1	0
COc1cc(N=c2ssnc2Cl)cc(OC)c1OC	-2	0	3	99*	2
CCc1ccccc1NC(=O)C1CCN(S(C)(=O)=O)CC1	-2	-3	4	5	x
C#CCOCCOCCOCCNc1nc(N2CCN(C(=O)CCCCCCCCCCNC(=O)[C@H]([C@@H](C)CC)n3cc(CCCCN=C(N)N)nn3)CC2)nc(N2CCN(C(=O)CCCCCCCCCCNC(=O)[C@H](CCCCN)n3cc(C[C@@H](C)CC)nn3)CC2)n1	x	71*	x	x	0
COC(=O)c1ccc(C2C(C(=O)c3cc4ccccc4o3)=C(O)C(=O)N2c2cc(C)on2)cc1 (configuration not stated)	5	27*	14	-2	5
Cc1ccc(C)c(N(CC(=O)NC2CCCCC2)C(=O)c2csnn2)c1	4	1	3	-8	0
CC(/C=C/c1ccc(N(C)C)cc1)=N/N=C1/NC(=O)CC(C(=O)Nc2ccc(Cl)cc2)S1 (configuration not stated)	2	1	47*	6	0
O=[N+]([O-])c1ccc(S(=O)(=O)CC(CN2CCOCC2)N2CCOCC2)cc1 (configuration not stated)	-9	-1	0	5	2
CCOc1ccccc1C(=O)NC(C(=O)OCC(=O)Nc1nnc(-c2ccccc2)o1)C(C)C (configuration not stated)	-12	16*	23	9	0
Cc1nc(-c2cccnc2)sc1C(=O)N/N=C/c1ccccc1Cl	42*	-4	-1	-4	x
COc1ccc(C(=O)Nc2nc3ccc(OC)cc3s2)cc1	0	x	-4	-8	0
COc1cccc2cc(C(=O)C3=C(O)C(=O)N(CCN4CCOCC4)C3c3cccc(Cl)c3)oc12 (configuration not stated)	16	23*	16	0	0
OC1C2COC(O2)C2OC(c3ccccc3)OC12 (configuration not stated)	x	x	1	-4	x

Assay outcomes from PubChem BioAssay.
